This is one part of a sample in which hits are shown more often than they occur.
CHX counter: counter-screen for Shiga toxin inhibitors: cycloheximide protein synthesis inhibition; cell reporter, cycloheximide protein synthesis inhibition counterscreen; max response, %; actives 12% (n = 300,000); in the data active means max response mostly above about 13%, no sharp cut-off; inactive means mostly below about 14%; further: read at 38.3 µM for the half of the compounds with a filed dose; 0% is about no effect
Shiga toxin inh: Shiga toxin inhibition; Vero cells, Shiga toxin protein synthesis inhibition reporter; inhibition, % at 38.7 µM; actives 9.2% (n = 290,000); in the data active means inhibition mostly above about 28%, no sharp cut-off; inactive means mostly below about 43%; further: 0% is about no effect
NS1 function inh: inhibitors of influenza NS1 protein function; actives 0.4% (n = 270,000); Potency, µM (doses to about 46.1 µM), for inactives: top-dose activity, positive = more growth; AID 2326; calls by dose curve; further: potency means the concentration at half of the fitted maximal effect; actives are rising curves; nearly all actives have a fitted effect of over 50% in size
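Growth recovery, yeast-based: influenza A NS1 expressed in S. cerevisiae causes slow growth, and suppressors are detected by OD600. The parent strain without NS1 is used as positive control.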
Tb PYK inh: blocks Trypanosoma brucei pyruvate kinase | Q57TT1 | TbPYK enzyme, Kinase-Glo Plus ATP luminescence, 45 min | Potency, µM (series often up to 76.8 µM), for inactives: top-dose activity, negative = inhibition, most hits filed as inhibitors | actives 0.12% (n = 410,000); further: potency means the concentration at half of the fitted maximal effect; on the % scale 0 is the no-effect control and ±100 the full control effect; nearly all actives have a fitted effect of over 50% in size
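Enzyme and substrate buffer are dispensed first and compound is pin-transferred. ADP at 130 uM final then starts the reaction, which runs 45 min at room temperature. Detection reagent is added for 10 min before luminescence is imaged.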
SARS PLP yeast: inhibitors of SARS-CoV papain-like protease in yeast | S. cerevisiae expressing SARS-CoV PLpro, growth rescue | Potency, µM (series often up to 32.9 µM), for the others: top-dose activity, positive = growth rescue, hits mostly activators | actives 0.19% (n = 330,000) | AID 485353; calls by dose curve; further: potency means the concentration at half of the fitted maximal effect; 0% is about no effect; nearly all actives have a fitted effect of over 55% in size
LmPK inh: blocks Leishmania mexicana pyruvate kinase activity; Q27686; purified LmPK, Kinase-Glo ATP luminescence, 1 h; Potency, µM (titrated, usually from 57.5 µM), for the others: at the highest dose activity change, negative = inhibition, actives largely listed as inhibitors; actives 0.37% (n = 290,000); AID 1721; further: potency means the concentration at half of the fitted maximal effect; on the % scale 0 is the no-effect control and ±100 the full control effect
Target sequence (Q27686 whole entry, looked up): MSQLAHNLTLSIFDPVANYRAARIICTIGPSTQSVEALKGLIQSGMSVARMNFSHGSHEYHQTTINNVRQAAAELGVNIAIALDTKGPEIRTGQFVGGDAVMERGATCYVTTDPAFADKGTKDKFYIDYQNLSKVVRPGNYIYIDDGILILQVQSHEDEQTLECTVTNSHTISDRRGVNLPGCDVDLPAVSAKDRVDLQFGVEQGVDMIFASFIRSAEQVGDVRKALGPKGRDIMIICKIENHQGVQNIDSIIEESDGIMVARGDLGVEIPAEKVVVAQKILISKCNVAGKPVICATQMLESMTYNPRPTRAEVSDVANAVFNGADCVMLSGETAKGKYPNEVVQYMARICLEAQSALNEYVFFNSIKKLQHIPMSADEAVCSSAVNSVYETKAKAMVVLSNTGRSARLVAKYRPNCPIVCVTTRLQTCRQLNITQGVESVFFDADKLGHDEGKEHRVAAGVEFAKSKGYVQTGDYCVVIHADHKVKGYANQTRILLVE
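0.1 nM LmPK, 0.5 mM PEP, 0.1 mM ADP; 50 mM imidazole pH 7.2, 7 mM MgCl2, 50 mM KCl; 1 h RT. Kinase-Glo luminescence readout, normalized to no-enzyme (full inhibition) and uninhibited wells.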
Numbers without * were called inactive; u = inconclusive; x = not tested or not shown; + = active, no number. Unless noted, the call rests on the fitted dose curve; in most records, active means well fitted curve in the direction sought with a large enough effect; inconclusive means small, poorly fitted or top-dose-only effect, or another doubt; inactive means no such curve, though single readings can be large; an effect the other way counts as inactive or inconclusive.

SMILES	CHX counter	Shiga toxin inh	NS1 function inh	Tb PYK inh	SARS PLP yeast	LmPK inh
CN(C)c1ccc(/C=N/Nc2nncc3ccccc23)cc1	28*	109*	-11%	-12%	-9%	0%
O=C(Nc1nc2c(s1)CCCC2)Oc1ccccc1	21*	34*	1%	1%	2%	-7%
O=C(Nc1nc2c(s1)CCCC2)c1cccnc1	52*	70*	0%	-5%	-1%	-12%
O=C(Nc1cccnc1Cl)c1cc2c(s1)-c1ccccc1OC2	26	27*	-9%	0%	22%	-3%
COc1ccccc1-c1nn2c(-c3ccccc3Cl)nnc2s1	-2	22	13µM*	x	-4%	7%
CS(=O)(=O)N(Cc1ccccc1)c1ccccc1C(=O)Nc1ccccc1C(=O)NCc1ccco1	-1	-7	-7%	-9%	1%	6%
Clc1ccc(-c2ccc(CN3CCCCC3)o2)cc1	25*	39*	7%	-4%	-2%	-2%
O=C(O)CSCc1cn2cc(Cl)ccc2n1	1	-8	1%	5%	-3%	-3%
O=C(Nc1ccccn1)c1ccc(C(=O)c2ccccc2)cc1	x	x	x	-3%	2%	x
O=C(/C(=C/O)N=Nc1ccccc1)c1cccs1	39*	42	x	2%	-10%	-2%
O=c1oc2ccc3ccccc3c2cc1-c1nc2ccccc2o1	x	x	x	-1%	x	x
CC(=O)Nc1ccc(C=NNc2nnc(NN=Cc3ccc(NC(C)=O)cc3)c3ccccc23)cc1	x	x	x	3%	x	x
CC(=O)Nc1nonc1-c1nnc(SCC(=O)Nc2ccc(C)cc2C)n1C	x	x	x	-3%	x	x
Nc1nc(-c2cc(-c3ccccc3)no2)cs1	32*	69*	-111%	-5%	-11%	u
O=C(OCc1cnc(Cl)s1)c1cccc(Cl)c1Cl	14*	-4	-7%	3%	-8%	6%
COC(=O)c1c[nH]c(=S)n1Cc1ccccc1	x	x	x	-29%	x	x
O=C(Nc1ccc(Br)cc1)Nc1nc2c(s1)CCCCCC2	x	x	x	-3%	x	x
Clc1ccccc1-c1nnc2sc(-c3ccc4c(c3)OCO4)nn12	19*	40*	u	u	-2%	3%
Cc1cccc(NC(=S)NC(=O)c2ccc(Br)o2)c1C	1	32	9%	-4%	-1%	0%
S=c1[nH]cc(-c2ccccc2)n1-c1ccccc1	0	-3	1%	u	3%	3.2µM*
CCCCN(C)C(=O)c1cc2cc3cc(OC)ccc3nc2o1	42*	63*	x	0%	-6%	1%
NCCCNc1nc(N)c([N+](=O)[O-])c(NC2CCCCC2)n1	-8	-13	1%	1%	-1%	3%
O=C(ONC1=NCCCCC1)c1c(F)cccc1F	18*	-3	-36%	-12%	-26%	-4%
O=C(c1ccccc1)c1cc(-c2ccccc2)on1	19*	-6	-23%	-18%	-6%	u
Cc1ccc(NC(=S)NC(=O)c2ccc(Br)o2)c(C)c1	29*	61*	4%	-4%	0%	1%
SMILES	CHX counter	Shiga toxin inh	NS1 function inh	Tb PYK inh	SARS PLP yeast	LmPK inh
COCCNC(=O)C1(C)CCCN(Cc2ccccc2N(C)C)C1 (centres undefined)	x	x	x	1%	x	x
Cc1ccnc(NC(=O)CCS(=O)(=O)c2ccccc2)c1	18*	36	2%	-1%	u	-1%
CCOc1ccccc1CSc1nc2ccccc2[nH]1	19*	22	-12%	0%	-39%	1%
Cc1ccc(-n2c(-c3ccccc3)c[nH]c2=S)cc1	-3	-15	x	u	3%	u
CN(C)CCOc1ccc2c(c1)C(=O)C(=Cc1ncc([N+](=O)[O-])n1C)C2	x	x	x	-5%	x	x
CS/C(N)=N/N=C/c1c(O)ccc2ccccc12	29*	58*	-56%	-7%	-5%	7%
CN(C)C(=S)SC(=S)N(C)C	24	23	x	u	x	x
CCOc1ccc(NC(=O)C(c2ccccn2)N(C(=O)CCl)c2ccc(F)cc2)cc1 (centres undefined)	32*	+	16%	-9%	8%	2%
COc1ccccc1CNC(=O)C(NS(=O)(=O)c1ccc2c(c1)CCN2C(C)=O)C(C)C (centres undefined)	x	x	x	0%	x	x
Cc1cc(C(=O)O)ccc1N=Cc1c(O)ccc2ccccc12	10*	25	14%	-4%	-6%	0%
c1coc(-c2nn3c(-c4ccco4)nnc3s2)c1	10*	12	-9%	-9%	-5%	10%
CC(c1ccon1)N(C)Cc1cn(C)nc1-c1cccc(Cl)c1 (centres undefined)	-1	-3	-6%	7%	0%	11%
O=C(O)C(Cc1ccccc1)N=C(NS(=O)(=O)c1ccccc1)c1ccccc1 (centres undefined)	x	x	x	0%	3%	x
S=c1[nH]cc(-c2ccc(Cl)cc2)n1Cc1ccccc1	14*	13	-1%	3%	1%	-9%
CC1=NN(c2nc3ccccc3[nH]2)C(=O)C1Cc1ccccc1 (centres undefined)	11	19	-59%	-5%	-6%	-1%
O=C(O)c1ccc(-c2noc(-c3cccc(Cl)c3)n2)cc1	x	x	x	-7%	-6%	x
CCOC(=O)N/N=C\c1ccccc1OC/C=C/c1ccccc1	34*	55*	6%	9%	1%	0%
O=C(COc1ccc(Cl)cc1Cl)N/N=C/c1ccc(OC2OC(CO)C(O)C(O)C2O)cc1 (centres undefined)	3	4	6%	-2%	1%	3%
COc1cc(/C=N/Nc2nncc3ccccc23)cc(OC)c1OC	39*	87*	-4%	-4%	-2%	-13%
CC(C)Cc1nn2c(=O)cc(COC(=O)c3cccc(NC(=O)c4cccs4)c3)nc2s1	x	x	x	0%	x	x
COC/C=C/c1cc(F)c(S(=O)(=O)N2CCN(S(=O)(=O)c3ccc4c(c3)OCCO4)CC2)cc1F	-5	-10	x	x	x	x
CC(C)(Oc1ccc(CCNC(=O)c2ccc(-c3ccc(Cl)cc3)o2)cc1)C(=O)O	-1	-8	6%	6%	2%	10%
CCc1noc(C)c1C(=O)N1CCN(c2cccc(Cl)c2)CC1	x	x	x	-7%	x	x
CCCCNc1ccc(-c2nc(-c3ccccn3)no2)cc1[N+](=O)[O-]	x	x	x	-1%	x	x
CCn1c(-c2ccccc2)c[nH]c1=S	-3	-20	9%	u	24%	14µM*
CN(C)c1ccc(NC(=O)Oc2ccccc2)cc1	29*	60*	-57%	u	12%	u
Fc1ccc(C2CC(c3cccs3)=NN2c2ccccc2)cc1 (centres undefined)	5	19	x	-3%	12%	2%
COCCCNC(=O)c1cc2cc3cc(OC)ccc3nc2o1	20*	19	1%	-1%	-5%	-1%
CCn1c(C)nc2cc(OC)ccc21	1	-9	x	0%	1%	0%

High-throughput results: PubChem BioAssay, National Center for Advancing Translational Sciences (NCATS)
